Measured values: the supplement of paper PMC7411054

Key:
Assay in all cases: phenotypically active (imaging signature differs from DMSO and reproducible) at any of 0.3-9 uM (binary (1 = active, 0 = inactive)); higher = active
Conditions in all cases: treatment time: 24 h
A549-ACTB-RAB5A = tested on: A549-ACTB-RAB5A
How it was run: (§1)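 Fifteen gene-edited A549, HepG2 and WPMY1 reporter lines (BFP segmentation plus GFP and RFP/FusionRed markers) were treated at 0.3, 1, 3 or 9 µM for 24 h, four wells each, then imaged live. Live-cell features per well were normalised to DMSO control wells. Deviation required ≥3 of 4 wells beyond the 95th percentile of DMSO Euclidean distances, and reproducibility required median replicate Pearson correlation above the 95th percentile of non-replicates. Phenotypic activity needed both criteria.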

A549-CANX-COX4 = tested on: A549-CANX-COX4
How it was run: as §1

A549-GM130-SQSTM1 = tested on: A549-GM130-SQSTM1
How it was run: as §1

A549-TP53BP1-CLTA = tested on: A549-TP53BP1-CLTA
How it was run: as §1

A549-TUBA1B-RELA = tested on: A549-TUBA1B-RELA
How it was run: as §1

HepG2-ACTB-RAB5A = tested on: HepG2-ACTB-RAB5A
How it was run: as §1

HepG2-CANX-COX4 = tested on: HepG2-CANX-COX4
How it was run: as §1

HepG2-GM130-SQSTM1 = tested on: HepG2-GM130-SQSTM1
How it was run: as §1

HepG2-TP53BP1-CLTA = tested on: HepG2-TP53BP1-CLTA
How it was run: as §1

HepG2-TUBA1B-RELA = tested on: HepG2-TUBA1B-RELA
How it was run: as §1

WPMY1-ACTB-RAB5A = tested on: WPMY1-ACTB-RAB5A
How it was run: as §1

WPMY1-CANX-COX4 = tested on: WPMY1-CANX-COX4
How it was run: as §1

WPMY1-GM130-SQSTM1 = tested on: WPMY1-GM130-SQSTM1
How it was run: as §1

WPMY1-TP53BP1-CLTA = tested on: WPMY1-TP53BP1-CLTA
How it was run: as §1

WPMY1-TUBA1B-RELA = tested on: WPMY1-TUBA1B-RELA
How it was run: as §1

Measured: phenotypically active

Cc1ccc([N+](=O)[O-])cc1S(=O)(=O)N(C)C
inactive: A549-ACTB-RAB5A 0 | A549-CANX-COX4 0 | A549-GM130-SQSTM1 0 | A549-TP53BP1-CLTA 0 | A549-TUBA1B-RELA 0 | HepG2-ACTB-RAB5A 0 | HepG2-CANX-COX4 0 | HepG2-GM130-SQSTM1 0 | HepG2-TP53BP1-CLTA 0 | HepG2-TUBA1B-RELA 0 | WPMY1-ACTB-RAB5A 0 | WPMY1-CANX-COX4 0 | WPMY1-GM130-SQSTM1 0 | WPMY1-TP53BP1-CLTA 0 | WPMY1-TUBA1B-RELA 0

COc1ccc2c(c1)N(C(C)=O)[C@H]1[C@@H]3CO[C@H](C)[C@@H]4CN5CC[C@]21[C@@H]5C[C@H]34 [Strychnospermine]
inactive: A549-ACTB-RAB5A 0 | A549-CANX-COX4 0 | A549-GM130-SQSTM1 0 | A549-TP53BP1-CLTA 0 | A549-TUBA1B-RELA 0 | HepG2-ACTB-RAB5A 0 | HepG2-CANX-COX4 0 | HepG2-GM130-SQSTM1 0 | HepG2-TP53BP1-CLTA 0 | HepG2-TUBA1B-RELA 0 | WPMY1-ACTB-RAB5A 0 | WPMY1-CANX-COX4 0 | WPMY1-GM130-SQSTM1 0 | WPMY1-TP53BP1-CLTA 0 | WPMY1-TUBA1B-RELA 0

O=C(Nc1cc(C(F)(F)F)cc(C(F)(F)F)c1)c1cnc(Cl)nc1C(F)(F)F
inactive: A549-ACTB-RAB5A 0 | A549-CANX-COX4 0 | A549-GM130-SQSTM1 0 | A549-TP53BP1-CLTA 0 | A549-TUBA1B-RELA 0 | HepG2-ACTB-RAB5A 0 | HepG2-CANX-COX4 0 | HepG2-GM130-SQSTM1 0 | HepG2-TP53BP1-CLTA 0 | HepG2-TUBA1B-RELA 0 | WPMY1-ACTB-RAB5A 0 | WPMY1-CANX-COX4 0 | WPMY1-GM130-SQSTM1 0 | WPMY1-TP53BP1-CLTA 0 | WPMY1-TUBA1B-RELA 0

Nc1ncnc2c1ncn2[C@@H]1O[C@H](CO)C[C@H]1O [Cordycepin]
inactive: A549-ACTB-RAB5A 0 | A549-CANX-COX4 0 | A549-GM130-SQSTM1 0 | A549-TP53BP1-CLTA 0 | A549-TUBA1B-RELA 0 | HepG2-ACTB-RAB5A 0 | HepG2-CANX-COX4 0 | HepG2-GM130-SQSTM1 0 | HepG2-TP53BP1-CLTA 0 | HepG2-TUBA1B-RELA 0 | WPMY1-ACTB-RAB5A 0 | WPMY1-CANX-COX4 0 | WPMY1-GM130-SQSTM1 0 | WPMY1-TP53BP1-CLTA 0 | WPMY1-TUBA1B-RELA 0

CC(Oc1ccc(O)cc1)(P(=O)(O)O)P(=O)(O)O
inactive: A549-ACTB-RAB5A 0 | A549-CANX-COX4 0 | A549-GM130-SQSTM1 0 | A549-TP53BP1-CLTA 0 | A549-TUBA1B-RELA 0 | HepG2-ACTB-RAB5A 0 | HepG2-CANX-COX4 0 | HepG2-GM130-SQSTM1 0 | HepG2-TP53BP1-CLTA 0 | HepG2-TUBA1B-RELA 0 | WPMY1-ACTB-RAB5A 0 | WPMY1-CANX-COX4 0 | WPMY1-GM130-SQSTM1 0 | WPMY1-TP53BP1-CLTA 0 | WPMY1-TUBA1B-RELA 0

O=C(/C=C/c1ccc(O)c(O)c1)O[C@@H]1C[C@](O)(C(=O)O)C[C@@H](O)[C@H]1O [Chlorogenic acid]
inactive: A549-ACTB-RAB5A 0 | A549-CANX-COX4 0 | A549-GM130-SQSTM1 0 | A549-TP53BP1-CLTA 0 | A549-TUBA1B-RELA 0 | HepG2-ACTB-RAB5A 0 | HepG2-CANX-COX4 0 | HepG2-GM130-SQSTM1 0 | HepG2-TP53BP1-CLTA 0 | HepG2-TUBA1B-RELA 0 | WPMY1-ACTB-RAB5A 0 | WPMY1-CANX-COX4 0 | WPMY1-GM130-SQSTM1 0 | WPMY1-TP53BP1-CLTA 0 | WPMY1-TUBA1B-RELA 0

COc1ccccc1OCC(O)COC(N)=O (stereo not given) [methocarbamol]
inactive: A549-ACTB-RAB5A 0 | A549-CANX-COX4 0 | A549-GM130-SQSTM1 0 | A549-TP53BP1-CLTA 0 | A549-TUBA1B-RELA 0 | HepG2-ACTB-RAB5A 0 | HepG2-CANX-COX4 0 | HepG2-GM130-SQSTM1 0 | HepG2-TP53BP1-CLTA 0 | HepG2-TUBA1B-RELA 0 | WPMY1-ACTB-RAB5A 0 | WPMY1-CANX-COX4 0 | WPMY1-GM130-SQSTM1 0 | WPMY1-TP53BP1-CLTA 0 | WPMY1-TUBA1B-RELA 0

CCOC(=O)[C@H](CCc1ccccc1)N[C@@H](C)C(=O)N1Cc2ccccc2C[C@H]1C(=O)O [quinapril]
inactive: A549-ACTB-RAB5A 0 | A549-CANX-COX4 0 | A549-GM130-SQSTM1 0 | A549-TP53BP1-CLTA 0 | A549-TUBA1B-RELA 0 | HepG2-ACTB-RAB5A 0 | HepG2-CANX-COX4 0 | HepG2-GM130-SQSTM1 0 | HepG2-TP53BP1-CLTA 0 | HepG2-TUBA1B-RELA 0 | WPMY1-ACTB-RAB5A 0 | WPMY1-CANX-COX4 0 | WPMY1-GM130-SQSTM1 0 | WPMY1-TP53BP1-CLTA 0 | WPMY1-TUBA1B-RELA 0

CC(C)c1ccc(NC(=O)Cn2cnc3c2c(=O)n(C)c(=O)n3C)cc1
inactive: A549-ACTB-RAB5A 0 | A549-CANX-COX4 0 | A549-GM130-SQSTM1 0 | A549-TP53BP1-CLTA 0 | A549-TUBA1B-RELA 0 | HepG2-ACTB-RAB5A 0 | HepG2-CANX-COX4 0 | HepG2-GM130-SQSTM1 0 | HepG2-TP53BP1-CLTA 0 | HepG2-TUBA1B-RELA 0 | WPMY1-ACTB-RAB5A 0 | WPMY1-CANX-COX4 0 | WPMY1-GM130-SQSTM1 0 | WPMY1-TP53BP1-CLTA 0 | WPMY1-TUBA1B-RELA 0

NC(=O)c1cccc(-c2cccc(OC(=O)NC3CCCCC3)c2)c1
inactive: A549-ACTB-RAB5A 0 | A549-CANX-COX4 0 | A549-GM130-SQSTM1 0 | A549-TP53BP1-CLTA 0 | A549-TUBA1B-RELA 0 | HepG2-ACTB-RAB5A 0 | HepG2-CANX-COX4 0 | HepG2-GM130-SQSTM1 0 | HepG2-TP53BP1-CLTA 0 | HepG2-TUBA1B-RELA 0 | WPMY1-ACTB-RAB5A 0 | WPMY1-CANX-COX4 0 | WPMY1-GM130-SQSTM1 0 | WPMY1-TP53BP1-CLTA 0 | WPMY1-TUBA1B-RELA 0

OCCn1cc(-c2cnc3nnn(Cc4ccc5ncccc5c4)c3n2)cn1
inactive: A549-ACTB-RAB5A 0 | A549-CANX-COX4 0 | A549-GM130-SQSTM1 0 | A549-TP53BP1-CLTA 0 | A549-TUBA1B-RELA 0 | HepG2-ACTB-RAB5A 0 | HepG2-CANX-COX4 0 | HepG2-GM130-SQSTM1 0 | HepG2-TP53BP1-CLTA 0 | HepG2-TUBA1B-RELA 0 | WPMY1-ACTB-RAB5A 0 | WPMY1-CANX-COX4 0 | WPMY1-GM130-SQSTM1 0 | WPMY1-TP53BP1-CLTA 0 | WPMY1-TUBA1B-RELA 0

C=C(C)[C@@H]1CC[C@]2(C(=O)O)CC[C@]3(C)[C@H](CC[C@@H]4[C@@]5(C)CC[C@H](O)C(C)(C)[C@@H]5CC[C@]43C)[C@@H]12 [betulinic-acid]
inactive: A549-ACTB-RAB5A 0 | A549-CANX-COX4 0 | A549-GM130-SQSTM1 0 | A549-TP53BP1-CLTA 0 | A549-TUBA1B-RELA 0 | HepG2-ACTB-RAB5A 0 | HepG2-CANX-COX4 0 | HepG2-GM130-SQSTM1 0 | HepG2-TP53BP1-CLTA 0 | HepG2-TUBA1B-RELA 0 | WPMY1-ACTB-RAB5A 0 | WPMY1-CANX-COX4 0 | WPMY1-GM130-SQSTM1 0 | WPMY1-TP53BP1-CLTA 0 | WPMY1-TUBA1B-RELA 0
